Screens (PubChem)
Rows were chosen to be rich in hits. Some 1.6% of all compounds tested hit in one or more screens of this group.
KCNQ2 inh: blocks the rat KCNQ2 potassium channel | CHO-K1 KCNQ2, FluxOR thallium flux, 20 min; stronger effect = lower value | B-score at 10 µM | actives 1.1% (n = 310,000) | O88943 | AID 2156;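 active means fluorescence ratio B-score at most minus 3 library SDs, with starting brightness B-score within 2 library SDs, cut at about -5.5 in these data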
Target sequence (O88943 whole entry, looked up): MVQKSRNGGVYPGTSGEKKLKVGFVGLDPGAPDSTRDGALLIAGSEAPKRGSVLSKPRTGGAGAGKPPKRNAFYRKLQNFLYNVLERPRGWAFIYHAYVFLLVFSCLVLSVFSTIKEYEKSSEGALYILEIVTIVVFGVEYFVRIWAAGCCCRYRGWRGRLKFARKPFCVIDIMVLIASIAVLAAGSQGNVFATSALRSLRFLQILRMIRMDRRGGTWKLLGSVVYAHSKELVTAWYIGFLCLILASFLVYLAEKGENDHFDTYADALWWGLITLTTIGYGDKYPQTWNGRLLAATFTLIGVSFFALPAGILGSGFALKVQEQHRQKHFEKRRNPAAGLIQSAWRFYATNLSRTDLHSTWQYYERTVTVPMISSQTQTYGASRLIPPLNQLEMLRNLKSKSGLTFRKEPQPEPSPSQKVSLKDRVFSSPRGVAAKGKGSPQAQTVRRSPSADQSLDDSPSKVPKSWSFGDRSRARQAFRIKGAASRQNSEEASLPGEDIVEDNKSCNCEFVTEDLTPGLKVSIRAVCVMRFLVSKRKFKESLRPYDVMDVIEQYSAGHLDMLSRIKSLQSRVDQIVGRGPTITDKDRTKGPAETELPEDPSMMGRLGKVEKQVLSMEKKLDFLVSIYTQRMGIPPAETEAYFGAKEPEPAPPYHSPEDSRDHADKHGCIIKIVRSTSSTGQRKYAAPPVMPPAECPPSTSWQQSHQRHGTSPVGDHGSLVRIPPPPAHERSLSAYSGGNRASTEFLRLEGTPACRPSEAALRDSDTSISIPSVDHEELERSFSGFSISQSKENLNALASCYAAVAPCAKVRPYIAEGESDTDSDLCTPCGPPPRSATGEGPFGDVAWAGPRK
KCNQ2 enhance: enhances the rat KCNQ2 potassium channel. O88943. CHO-K1 KCNQ2, FluxOR thallium flux fluorescence; stronger effect = higher value. B-score at 10 µM. actives 0.54% (n = 310,000). AID 2239;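 active means fluorescence ratio B-score at least 3 SD of library B-scores, with initial fluorescence B-score within 3 of them, cut at about 5.3 in these data; same plate scores as AID 2156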;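 further: B-score of peak minus minimum over baseline fluorescence ratio after K+ and Tl+ stimulus; positive B-score means potentiation of KCNQ2 with more thallium influx and brighter signal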
Of the large screens only hits and unclear results are named; the others gave an inactive call.

CC(C)(C)c1cc(Cl)ccc1OCCn1ccnc1	none
CCCN(CCC)c1nc(C#N)nc(N(CCC)CCC)n1	KCNQ2 inh -7.9
CC(C)CNC(=S)N1CCN(C(c2ccccc2)c2ccccc2)CC1	KCNQ2 inh -5.9
Cc1ccc2nc(CCc3nc4ccc(C)cc4[nH]3)[nH]c2c1	none (no result: KCNQ2 enhance)
Nc1c(Cl)cc(-c2csc(N3CCCC3c3nc4cc(Cl)c(Cl)cc4n3CCCO)n2)cc1Cl (centres undefined)	none (no result: KCNQ2 enhance)
COc1ccc(C(=O)NC(=S)N2CCNC(=O)C2)cc1Br	none
Cc1cc(C)cc(N(C(=O)c2csnn2)C(C(=O)NC2CCCC2)c2ccccn2)c1 (centres undefined)	none
O=C1c2ccccc2S(=O)(=O)c2cc(N3CCc4ccccc4C3)ccc21	none (no result: KCNQ2 enhance)
COc1ccc2c(c1)Sc1ccccc1N2CCN(C)C	none (no result: KCNQ2 enhance)
CC(C)C(CCNC(=O)CC(Cc1ccccc1)c1ccco1)c1ccco1 (centres undefined)	KCNQ2 inh -14
CCCN(CCC)S(=O)(=O)c1cc2c3c(c1)CCN3C(=O)CC2	none (no result: KCNQ2 enhance)
Cc1ccccc1C(=O)NNC(=S)NC(=O)c1ccc(Cl)cc1Cl	none
Cc1ccc(-c2csc3nc[nH]c(=S)c23)cc1C	KCNQ2 enhance 10
COc1ccc([N+](=O)[O-])cc1NC(=O)CSCc1ccccc1C	none
O=C(COC(=O)c1cccc(Br)c1)NCCNC(=O)COC(=O)c1cccc(Br)c1	none (no result: KCNQ2 enhance)
O=C(NCCn1cccn1)C1CCC(=O)N(CCc2ccccc2)C1 (centres undefined)	none (no result: KCNQ2 enhance)
O=C(c1ccc2c(c1)OCCO2)N1CCN(Cc2ccccc2)CC1	none (no result: KCNQ2 enhance)
Cc1[nH]c2ccccc2c1C(=O)C(=O)N1CCCc2ccccc21	none (no result: KCNQ2 enhance)
COc1ccc(Cc2nc(C(=O)Nc3ccc(Cl)cc3)cs2)cc1	KCNQ2 inh -5.8
Cc1ccc2nc(Cl)c(CN(Cc3cccs3)C(=O)C3CC3)cc2c1	none (no result: KCNQ2 enhance)
O=C(Cc1cnc2ncnn2c1)N1CCc2c([nH]c3ccccc23)C1c1ccccn1 (centres undefined)	none
CCc1cccc(CC)c1NC(=O)c1cccc(NC(=O)c2ccccc2)c1	none (no result: KCNQ2 enhance)
C=CCN1C(=O)C(Cc2ccc(OCC)cc2)S/C1=N\N=C\c1cccs1 (centres undefined)	KCNQ2 inh -5.61
CC(C(=O)NCc1ccc(Cl)cc1)n1cccc1C(=O)c1ccccc1 (centres undefined)	none
Cc1ccc(NC(=O)CSCC(=O)NNC(=O)c2ccoc2C)cc1	none
CC(C)c1ccc(/C=C/C(=O)n2nnc3ccccc32)cc1	KCNQ2 inh -6.21
Cc1ccc(-c2csc3nc[nH]c(=S)c23)cc1	KCNQ2 enhance 14
Cc1ccc2nc(SCC(=O)Nc3nnc(SCC(N)=O)s3)[nH]c2c1	none
CCn1c(SCC(=O)N/N=C(/C)c2ccncc2)nc2ccccc21	none
CCOc1ccc(/C=C2\C(=O)c3ccccc3OC2c2ccccc2)cc1 (centres undefined)	KCNQ2 inh -6.2
COc1ccc2nc(N3CCCCC3)c(/C=C3\SC(=S)NC3=O)cc2c1	KCNQ2 enhance 11
O=C(Nc1nc2ccc(F)cc2s1)c1ccccn1	KCNQ2 enhance 16
COc1ccccc1CNC(=O)COC(=O)C1CCN(S(=O)(=O)c2ccccc2)CC1	none (no result: KCNQ2 enhance)
O=C(Nc1ccc(OCc2ccccc2)cc1)c1cccnc1	none
O=Cc1coc2ccc3ccccc3c2c1=O	KCNQ2 inh -8.1
O=C1CNC(=O)/C1=C\N1CCN(C(c2ccccc2)c2ccccc2)CC1	none
C=CCSc1nc2ccccc2c(=O)n1Cc1ccccc1	KCNQ2 inh -5.7
CCC(C(=O)NCc1ccco1)N(C(=O)CNS(=O)(=O)c1ccccc1)c1ccc(OC)cc1 (centres undefined)	KCNQ2 inh -5.75
S=c1nc[nH]c2c1sc1nc(-c3ccccc3)c3c(c12)CCCC3	KCNQ2 enhance 16
CCc1ccc2c(CN3CCc4ccccc43)cc(=O)oc2c1	KCNQ2 inh -5.6
CCS(=O)(=O)c1ncc(Cl)c(C(=O)Nc2ccc(S(=O)(=O)N(C)c3ccccc3)cc2)n1	none (no result: KCNQ2 enhance)
COc1cc(CNc2ccc3[nH]c(=O)[nH]c3c2)cc(Br)c1OCc1ccc(F)cc1	none
CC1CCC(C(C)C)C(OC(=O)C[n+]2cc(-c3ccc(Cl)cc3)n3c2CCC3)C1 (centres undefined)	none
COc1cccc(CNC(=O)CSCc2cnn(-c3ccccc3)c2-n2cccc2)c1OC	none (no result: KCNQ2 enhance)
Oc1ccc(Br)cc1C=Nc1ccc(Cl)cc1	none
CC(OC(=O)c1ccccc1NS(=O)(=O)c1cccc(C(F)(F)F)c1)C(=O)N(C)Cc1ccccc1 (centres undefined)	KCNQ2 inh -6.5
COc1ccc(CCC(=O)NC2CCCc3ccccc32)cc1OC (centres undefined)	none
CCN(Cc1ccccc1)S(=O)(=O)c1ccc2c(c1)NC(=O)CC(=O)N2	none (no result: KCNQ2 enhance)
CCCCNC(=NCc1cccc(C(F)(F)F)c1)Nc1ccccc1	none
O=C(COc1ccccc1)NCCSCc1ccc(Cl)cc1	KCNQ2 inh -6.6
O=C(CSc1nnc(C2CC2)n1CC1CCCO1)Nc1ccc(Cl)cc1 (centres undefined)	none
Nc1ccc(N=Nc2ccccc2O)c(N)c1	none
Cc1cccnc1Nc1nc(-c2ccc(F)cc2)cs1	KCNQ2 inh -7.2
O=C(Nc1cc(S(=O)(=O)N2CCOCC2)ccc1N1CCCC1)c1cccnc1Cl	none (no result: KCNQ2 enhance)
Cn1nc([N+](=O)[O-])c(C(C#N)c2ccccn2)c(Cl)c1=O (centres undefined)	KCNQ2 inh -5.8
COc1ccc(OCCNC2CCCC2)cc1	none
CCOC(=O)c1c(NC(=O)C(Sc2ccccc2)c2ccccc2)sc(C(N)=O)c1C (centres undefined)	none (no result: KCNQ2 enhance)
COc1ccc(C=C(c2nc3ccccc3s2)c2nc3ccccc3s2)cc1O	none (no result: KCNQ2 enhance)
O=C(NCCO)C1COc2ccccc2O1 (centres undefined)	none
COc1cc(C(=O)NCC(=O)N/N=C(/C)c2cccs2)cc(OC)c1OC	none (no result: KCNQ2 enhance)
COc1ccccc1OCC(=O)NCCSCc1ccccc1Cl	KCNQ2 inh -6.2
CCOC(=O)Cc1csc(NC(=O)/C=C/c2ccc(Cl)cc2)n1	none (no result: KCNQ2 enhance)
COc1cccc(CN(C)C(=O)/C=C/c2ccc(S(=O)(=O)N3CCCCCC3)cc2)c1	none (no result: KCNQ2 enhance)
CCCC[C@@H]1CNCCN1CCc1cccc2ccccc12	none (no result: KCNQ2 enhance)
Cc1ccc(-c2cc(C(F)F)n3ncc(C(=O)N4CCN(c5ccccn5)CC4)c3n2)cc1	KCNQ2 inh -5.7
Cc1ccc(/C=C2/NC(=O)N(Cc3ccccc3F)C2=O)s1	none (no result: KCNQ2 enhance)
CC(Oc1ccc(Cl)cc1Cl)C(=O)NC(=S)N1CCc2ccccc21 (centres undefined)	KCNQ2 enhance 9.3
COc1ccc(N(C)S(=O)(=O)c2cccc(C(=O)N(C)Cc3ccc(C)o3)c2)cc1	none (no result: KCNQ2 enhance)
O=C(NC(=S)N1CCCCCC1)c1ccccc1Cl	none
O=C(CSc1nc2[nH]ncc2c(=O)[nH]1)Nc1cccc(Cl)c1	none (no result: KCNQ2 enhance)
O=S(=O)(O)c1ccc(N=Nc2ccccc2)cc1	none
Cc1ccc(C(=O)O/N=C(\N)c2ccc(Br)cc2)cc1C	none
COc1ccc(S(=O)(=O)N2CCOC2CNC(=O)C(=O)NCCc2c[nH]c3ccccc23)cc1C (centres undefined)	none
